Source: PubChem BioAssay (NCATS)
Values joined by “and” are separate entries in the source; they are usually repeats but may differ in a detail not shown here. Equal values may be shown once. Inconclusive results are not listed. Active and inactive are the calls of the source. Unless noted, the call rests on the fitted dose curve; in most records, active means well fitted curve in the direction sought with a large enough effect; inconclusive means small, poorly fitted or top-dose-only effect, or another doubt; inactive means no such curve, though single readings can be large; an effect the other way counts as inactive or inconclusive.

Tests used:
[1] = AP1 Signaling Pathway (AID 357; active means well fitted curve in either direction with a large enough effect, not every such curve was filed as active;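 further: ME-180 reporter cells stimulated with EGF at its EC50 level; on the % scale 0 is the no-effect control and ±100 the full control effect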); conditions: ME-180 AP-1-bla reporter, EGF-induced, beta-lactamase ratio, 5 h; at 38 µM (top of the series)
Outline: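 Cells are seeded overnight, exposed to compound titrations and an EC50 level of EGF for 5 hours at 37 °C, then loaded with CCF4 dye for 2.5 hours. Beta-lactamase activity under the AP-1 element is read as a blue/green ratio.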

[2] = molecular target: Cytochrome P450 1A2 (Homo sapiens) (UniProt P05177); test: p450-cyp1a2 (AID 410; calls by dose curve; further: potency means the concentration at half of the fitted maximal effect;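 on activity change, negative = inhibition: -100% = full effect of reference inhibitor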); conditions: recombinant CYP1A2, luciferin-ME demethylation, luminescence; series mostly up to 57 µM
Cytochrome P450 1A2 (Homo sapiens), sequence (P05177 whole entry, looked up): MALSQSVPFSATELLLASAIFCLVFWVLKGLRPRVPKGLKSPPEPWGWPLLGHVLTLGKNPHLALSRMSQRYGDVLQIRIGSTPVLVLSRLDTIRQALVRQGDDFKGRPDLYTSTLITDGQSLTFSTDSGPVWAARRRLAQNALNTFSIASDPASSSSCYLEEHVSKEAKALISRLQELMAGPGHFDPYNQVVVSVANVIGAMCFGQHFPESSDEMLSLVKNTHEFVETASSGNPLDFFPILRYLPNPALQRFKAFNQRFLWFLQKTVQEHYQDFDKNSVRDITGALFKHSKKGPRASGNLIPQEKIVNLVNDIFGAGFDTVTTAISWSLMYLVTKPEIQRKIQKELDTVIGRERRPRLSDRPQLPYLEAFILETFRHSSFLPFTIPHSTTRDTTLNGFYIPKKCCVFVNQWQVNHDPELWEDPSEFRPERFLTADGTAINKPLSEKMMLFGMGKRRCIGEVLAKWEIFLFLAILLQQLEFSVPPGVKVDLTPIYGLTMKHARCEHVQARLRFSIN
Outline: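 Human CYP1A2 (20nM) demethylated Luciferin-ME at its Km (100uM) in 100mM KPO4. After 10 min compound preincubation, NADPH regeneration ran the reaction 60 min at room temperature. Luciferin was read by luminescence, normalized to 57 uM furafylline.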

[3] = NFAT Signaling Pathway (AID 444; active means well fitted curve in either direction with a large enough effect, not every such curve was filed as active;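 further: carbachol stimulus at about its EC50 of 1 µM final; on the % scale 0 is the no-effect control and ±100 the full control effect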); conditions: Jurkat NFAT-bla M1, carbachol, beta-lactamase ratio, 5 h
Outline: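 Jurkat cells with NFAT-driven β-lactamase reporter and co-expressed M1 receptor, stimulated with carbachol (final 1 uM, ~EC50), compound titration, 5 h at 37 °C. CCF4 loaded 1 h at RT; 460/530 nm ratio gave %activity and AC50.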

[4] = Stat Signaling Pathway (AID 446; active means well fitted curve in either direction with a large enough effect, not every such curve was filed as active;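 further: ME-180 cervical cancer cells given 40 pM IL-6 alongside compound; SIE-controlled beta-lactamase reporter measured as 460/530 nm FRET emission ratio; on the % scale 0 is the no-effect control and ±100 the full control effect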); conditions: ME-180 SIE beta-lactamase reporter, IL-6 stimulated, 5 h
Outline: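 Screening format detects activators and inhibitors alike: ME-180 SIE-bla cells stimulated at 40 pM IL-6 for 5 hrs with compound, then dual-emission beta-lactamase read at 405 nm excitation.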

[5] = molecular target: Mitogen-activated protein kinase 10 (Mus musculus) (UniProt Q61831); test: JNK3 AlphaScreen Assay (AID 530; active means well fitted curve in either direction with a large enough effect, not every such curve was filed as active;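 further: kinase came from lysate of stimulated human HepG2 cells; signal reports phosphorylation of biotinylated GST-cJun 1-79 at Ser73 with 10 µM ATP; on the % scale 0 is the no-effect control and ±100 the full control effect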); conditions: JNK3 lysate, c-Jun phosphorylation; series mostly up to 57.1 µM
Outline: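 qHTS format: compounds tested as titrations against IL-1beta/TNF-alpha-activated HepG2 lysate JNK3 with biotin-GST-cJun substrate and 10 uM ATP at room temperature. Loss of anti-phospho-cJun AlphaScreen signal indicates inhibition.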

[6] = molecular target: Guanine nucleotide-binding protein G(i) subunit alpha-1 (Homo sapiens) (UniProt P63096); test: qHTS Assay for Inhibitors of RGS12 GoLoco Motif Activity (Green Fluorophore) (AID 879); conditions: Galphai1/FITC-RGS12 GoLoco peptide, fluorescence polarization; series mostly up to 57.1 µM;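 further: 0% = labeled peptide with Gαi1 and full inhibition = labeled peptide alone without protein; negative values mean loss of peptide binding seen as reduced polarization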
Guanine nucleotide-binding protein G(i) subunit alpha-1 (Homo sapiens), sequence (P63096 whole entry, looked up): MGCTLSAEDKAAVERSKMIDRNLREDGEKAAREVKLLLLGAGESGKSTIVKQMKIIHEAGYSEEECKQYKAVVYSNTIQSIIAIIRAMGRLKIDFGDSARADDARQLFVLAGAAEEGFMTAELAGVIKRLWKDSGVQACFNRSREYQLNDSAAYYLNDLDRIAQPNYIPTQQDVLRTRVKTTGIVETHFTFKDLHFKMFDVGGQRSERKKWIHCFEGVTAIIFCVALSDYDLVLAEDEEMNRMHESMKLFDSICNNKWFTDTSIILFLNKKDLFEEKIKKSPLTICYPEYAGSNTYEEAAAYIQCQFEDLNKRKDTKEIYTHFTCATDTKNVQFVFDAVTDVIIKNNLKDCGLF
Outline: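 Fluorescence polarization assay: 50 nM Gαi1 with 10 nM FITC-labeled RGS12 GoLoco peptide in 10 mM Tris pH 7.5, 150 mM NaCl, 0.1 mM GDP, 0.05% NP40, 10 min at room temperature with compound.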

[7] = molecular target: Cytochrome P450 3A4 (Homo sapiens) (UniProt P08684); test: qHTS Assay for Activators of Cytochrome P450 3A4 (AID 885); conditions: recombinant CYP3A4, Luciferin-PPXE luminescence, 60 min; series mostly up to 57.1 µM; further: nearly all actives have a fitted effect of over 65% in size
Cytochrome P450 3A4 (Homo sapiens), sequence (P08684 whole entry, looked up): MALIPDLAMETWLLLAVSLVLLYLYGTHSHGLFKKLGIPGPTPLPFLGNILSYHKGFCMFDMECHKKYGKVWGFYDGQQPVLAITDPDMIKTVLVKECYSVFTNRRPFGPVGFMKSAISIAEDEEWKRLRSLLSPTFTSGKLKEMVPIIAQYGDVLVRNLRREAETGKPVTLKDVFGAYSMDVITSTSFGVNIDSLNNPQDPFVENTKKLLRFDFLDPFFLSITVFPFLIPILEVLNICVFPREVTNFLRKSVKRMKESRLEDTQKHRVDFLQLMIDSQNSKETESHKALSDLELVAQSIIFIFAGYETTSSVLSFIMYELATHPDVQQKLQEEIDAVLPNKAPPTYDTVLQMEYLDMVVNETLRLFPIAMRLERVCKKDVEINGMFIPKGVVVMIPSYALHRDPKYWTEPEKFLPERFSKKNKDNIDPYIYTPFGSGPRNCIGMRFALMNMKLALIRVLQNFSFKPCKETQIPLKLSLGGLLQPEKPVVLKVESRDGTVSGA
Outline: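 Steps: enzyme/substrate mix dispensed; compound added, 10 min RT; NADPH regeneration solution added, 60 min RT; luciferin detection buffer stops reaction; 20 min later luminescence measured.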

[8] = molecular target: Cytochrome P450 2C19 (Homo sapiens) (UniProt P33261); test: qHTS Assay for Inhibitors and Substrates of Cytochrome P450 2C19 (AID 899); conditions: recombinant CYP2C19, luciferin-H EGE luminescence; series mostly up to 57.1 µM; further: nearly all actives have a fitted effect of over 60% in size; further: potency means the concentration at half of the fitted maximal effect
Cytochrome P450 2C19 (Homo sapiens), sequence (P33261 whole entry, looked up): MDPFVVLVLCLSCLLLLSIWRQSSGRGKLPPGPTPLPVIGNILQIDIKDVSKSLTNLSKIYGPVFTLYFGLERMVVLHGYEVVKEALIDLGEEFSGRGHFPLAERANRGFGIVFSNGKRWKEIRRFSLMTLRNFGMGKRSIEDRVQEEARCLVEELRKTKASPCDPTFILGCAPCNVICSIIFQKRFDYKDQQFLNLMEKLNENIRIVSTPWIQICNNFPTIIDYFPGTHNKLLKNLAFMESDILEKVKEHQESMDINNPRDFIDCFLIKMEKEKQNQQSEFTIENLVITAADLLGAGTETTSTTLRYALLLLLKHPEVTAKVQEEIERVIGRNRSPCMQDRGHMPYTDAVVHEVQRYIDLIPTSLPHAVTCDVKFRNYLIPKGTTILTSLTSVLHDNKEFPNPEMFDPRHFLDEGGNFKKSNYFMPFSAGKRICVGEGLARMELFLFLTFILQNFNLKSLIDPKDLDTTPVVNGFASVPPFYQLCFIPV
Outline: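 Luminescent read-out of luciferin formed from Luciferin-H EGE (10uM, equal to KM). Enzyme 5nM in 50mM KPO4; compound added, 10 min at 37C, then NADPH regenerating system for 60 min at 37C. Full inhibition defined by 57uM ketoconazole.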

[9] = molecular target: Pyruvate kinase (Leishmania mexicana) (UniProt Q27686); test: qHTS Validation Assay for Inhibitors of Leishmania Mexicana Pyruvate Kinase (AID 945);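 further: 0% = DMSO only neutral control wells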; conditions: purified L. mexicana pyruvate kinase, enzyme activity, E451W mutant enzyme; series mostly up to 57.5 µM
Outline: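 Read-out: luminescence from PKLight stop/detection reagent, data normalized to DMSO. Reaction: 0.2 nM E451W LmPYK, 0.5 mM PEP, 0.1 mM ADP, pH 7.2, 1 h room temperature.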

[10] = molecular target: Pyruvate kinase PKM (Homo sapiens) (UniProt P14618); test: qHTS Assay for Activators of Human Muscle Pyruvate Kinase (AID 954; active means well fitted curve in the direction sought with a large enough effect, not every such curve was filed as active;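 further: 0% = uninhibited enzyme and -100% = no enzyme or full thiadiazolimine inhibition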); conditions: purified human muscle pyruvate kinase, luciferase-coupled luminescence, 1 h; series mostly up to 57.5 µM
Outline: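 Reaction: 0.1 nM purified PKM2 with 0.5 mM phosphoenolpyruvate and 0.1 mM ADP, room temperature, 1 h. Readout: luciferase-based ATP luminescence after stop reagent. Activators judged against a 0.3 nM enzyme column.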

[11] = molecular target: Alpha-galactosidase A (Homo sapiens) (UniProt P06280); test: Counterscreen for Glucocerebrosidase Inhibitors: qHTS Assay for Human alpha-Galactosidase at pH 4.5 (AID 992); conditions: purified enzyme, fluorogenic substrate; series mostly up to 76.9 µM; further: 0% is about no effect
Alpha-galactosidase A (Homo sapiens), sequence (P06280 whole entry, looked up): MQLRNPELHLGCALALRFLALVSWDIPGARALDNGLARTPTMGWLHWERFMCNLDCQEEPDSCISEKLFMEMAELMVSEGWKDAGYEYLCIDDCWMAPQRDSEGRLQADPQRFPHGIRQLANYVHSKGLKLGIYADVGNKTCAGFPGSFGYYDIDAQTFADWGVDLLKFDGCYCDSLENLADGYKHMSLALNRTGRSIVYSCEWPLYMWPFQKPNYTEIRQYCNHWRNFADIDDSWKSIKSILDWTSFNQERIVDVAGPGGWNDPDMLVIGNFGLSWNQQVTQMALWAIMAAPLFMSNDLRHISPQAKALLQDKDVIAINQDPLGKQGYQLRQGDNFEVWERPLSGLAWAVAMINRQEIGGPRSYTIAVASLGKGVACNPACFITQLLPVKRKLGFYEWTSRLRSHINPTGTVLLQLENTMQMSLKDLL
Outline: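 Concentration-response curves (0.7 nM to 77 uM final) were modeled with the Hill equation to give AC50. Reactions: 2 nM enzyme, 80 uM fluorogenic alpha-galactoside, pH 4.5 citric acid buffer, 20 min, room temperature.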

[12] = molecular target: alpha-glucosidase (Oryza sativa, rice) (UniProt Q653V4); test: Counterscreen for Glucocerebrosidase Inhibitors: qHTS Assay for Rice alpha-Glucosidase at pH 5.0 (AID 997); conditions: rice alpha-glucosidase enzyme activity; series mostly up to 76.9 µM;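 further: 0% = full activity with enzyme and -100% = basal without enzyme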
Outline: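 Rice alpha-glucosidase (4 nM final) with 400 uM 4-methylumbelliferyl-alpha-D-glucopyranoside in citrate buffer pH 5.0, 20 min at room temperature, stopped at pH 10; fluorescence 365/440 nm, compounds 0.7 nM–77 uM, AC50 from Hill fits.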

[13] = molecular target: DNA dC->dU-editing enzyme APOBEC-3G (Homo sapiens) (UniProt Q9HC16); test: qHTS for inhibitors of Vif-A3G interactions: Validation (AID 588379); conditions: Vif-A3G protein interaction assay; series mostly up to 46.1 µM; further: 0% is about no effect
DNA dC->dU-editing enzyme APOBEC-3G (Homo sapiens), sequence (Q9HC16 whole entry, looked up): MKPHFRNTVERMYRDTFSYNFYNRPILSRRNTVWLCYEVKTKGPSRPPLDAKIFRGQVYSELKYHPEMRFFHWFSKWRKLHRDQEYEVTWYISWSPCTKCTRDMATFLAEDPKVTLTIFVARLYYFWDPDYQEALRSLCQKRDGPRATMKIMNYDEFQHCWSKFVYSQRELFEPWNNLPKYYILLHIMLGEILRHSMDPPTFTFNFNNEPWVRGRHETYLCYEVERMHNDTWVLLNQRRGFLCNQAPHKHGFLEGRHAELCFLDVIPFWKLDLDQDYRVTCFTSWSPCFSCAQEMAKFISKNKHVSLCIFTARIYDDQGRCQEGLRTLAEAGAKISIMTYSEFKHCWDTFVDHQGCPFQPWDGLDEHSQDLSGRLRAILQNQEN
Outline: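 HeLa cells stably expressing Vif and A3G-eYFP, 700 cells/well, incubated overnight at 37 deg C, then exposed to compound overnight at 37 deg C. Inhibition of Vif-mediated degradation read as increased yellow fluorescence (Ex 488/Em 500-530) by laser-scanning cytometry.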

[14] = tested on: Zika virus NS2B-NS3 protease; test: Primary screen GU AMC qHTS for Zika virus inhibitors (AID 1347154); conditions: Zika NS2B-NS3 unlinked protease, AMC fluorogenic substrate; series mostly up to 54.1 µM;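 further: 0% = no-inhibitor control and -100% = no-enzyme control; nearly all actives have a fitted effect of over 70% in size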
Outline: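 Unlinked Zika NS2B hydrophilic domain–NS3 protease complex at 25 nM in 10 mM Tris-HCl pH 8.0, 0.01% Tween 20, with an AMC peptide substrate. Fluorescence change (340/450 nm) over 15 min at room temperature, normalized to controls, fitted to 4-parameter Hill.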

[15] = Primary qHTS for small molecule stabilizers of the endoplasmic reticulum resident proteome: Secreted ER Calcium Modulated Protein (SERCaMP) assay (AID 1508630); conditions: SH-SY5Y GLuc-SERCaMP (Gaussia luciferase released on ER calcium loss) secretion, thapsigargin, luminescence; series mostly up to 38.4 µM; further: on the % scale 0 is the no-effect control and ±100 the full control effect
Outline: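 GLuc-SERCaMP-expressing SH-SY5Y cells, pretreated 16 h with compound, are challenged with thapsigargin to empty ER calcium stores; after 4 h, coelenterazine is added directly to the medium and luminescence is imaged.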

[16] = molecular target: Glucocorticoid receptor (Homo sapiens) (UniProt P04150); test: GR-GFP Redistribution (AID 450;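 active means compounds whose dose series gives a full or clear partial fitted curve of increased nuclear translocation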; further: potency means the concentration at half of the fitted maximal effect); conditions: U2OS GR-GFP nuclear translocation, laser cytometry, 2 h
Glucocorticoid receptor (Homo sapiens), sequence (P04150 whole entry, looked up, the tested form may be a part): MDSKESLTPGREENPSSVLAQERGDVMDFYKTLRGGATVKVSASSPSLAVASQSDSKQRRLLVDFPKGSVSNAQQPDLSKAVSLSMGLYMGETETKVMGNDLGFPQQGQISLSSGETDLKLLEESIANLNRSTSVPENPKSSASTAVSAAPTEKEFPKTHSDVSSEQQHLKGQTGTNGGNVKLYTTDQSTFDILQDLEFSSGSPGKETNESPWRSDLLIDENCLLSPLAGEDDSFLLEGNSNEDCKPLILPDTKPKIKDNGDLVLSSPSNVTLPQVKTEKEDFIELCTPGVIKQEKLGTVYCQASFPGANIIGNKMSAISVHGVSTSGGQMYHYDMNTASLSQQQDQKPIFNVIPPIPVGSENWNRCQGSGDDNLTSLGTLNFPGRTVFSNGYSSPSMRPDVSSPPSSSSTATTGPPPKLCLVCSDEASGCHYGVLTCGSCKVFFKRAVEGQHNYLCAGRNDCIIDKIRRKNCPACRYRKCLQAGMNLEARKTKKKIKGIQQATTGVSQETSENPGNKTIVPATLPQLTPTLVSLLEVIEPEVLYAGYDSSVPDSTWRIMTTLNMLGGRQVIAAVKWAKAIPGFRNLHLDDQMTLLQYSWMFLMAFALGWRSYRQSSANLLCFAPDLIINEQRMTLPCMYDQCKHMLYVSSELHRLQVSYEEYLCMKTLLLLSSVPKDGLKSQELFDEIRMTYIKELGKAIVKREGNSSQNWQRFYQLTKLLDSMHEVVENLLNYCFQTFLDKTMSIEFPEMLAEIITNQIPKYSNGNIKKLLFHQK

[17] = molecular target: Glucocorticoid receptor (Homo sapiens) (UniProt P04150); test: GR-EFC Redistribution (AID 451; calls by dose curve; further: potency means the concentration at half of the fitted maximal effect); conditions: CHO-K1 GR-EFC translocation, beta-gal luminescence, 2 h
Outline: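 CHO-K1 cells expressing nuclear EA and GR-ED fragments of b-gal; compounds titrated up to 46 uM final, 2 h at 37 C. GR nuclear translocation read as complemented b-gal luminescence after 1 h RT detection.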

[18] = molecular target: Ubiquitin carboxyl-terminal hydrolase 1 (Homo sapiens) (UniProt O94782); test: Inhibitors of USP1/UAF1: Pilot qHTS (AID 504865); conditions: purified USP1/UAF1, Ub-rhodamine cleavage fluorescence; series mostly up to 114 µM;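 further: rhodamine fluorescence freed from ubiquitin-rhodamine substrate followed over time; top concentration of the series differs between compounds; on the % scale 0 is the no-effect control and ±100 the full control effect; nearly all actives have a fitted effect of over 35% in size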
Ubiquitin carboxyl-terminal hydrolase 1 (Homo sapiens), sequence (O94782 whole entry, looked up): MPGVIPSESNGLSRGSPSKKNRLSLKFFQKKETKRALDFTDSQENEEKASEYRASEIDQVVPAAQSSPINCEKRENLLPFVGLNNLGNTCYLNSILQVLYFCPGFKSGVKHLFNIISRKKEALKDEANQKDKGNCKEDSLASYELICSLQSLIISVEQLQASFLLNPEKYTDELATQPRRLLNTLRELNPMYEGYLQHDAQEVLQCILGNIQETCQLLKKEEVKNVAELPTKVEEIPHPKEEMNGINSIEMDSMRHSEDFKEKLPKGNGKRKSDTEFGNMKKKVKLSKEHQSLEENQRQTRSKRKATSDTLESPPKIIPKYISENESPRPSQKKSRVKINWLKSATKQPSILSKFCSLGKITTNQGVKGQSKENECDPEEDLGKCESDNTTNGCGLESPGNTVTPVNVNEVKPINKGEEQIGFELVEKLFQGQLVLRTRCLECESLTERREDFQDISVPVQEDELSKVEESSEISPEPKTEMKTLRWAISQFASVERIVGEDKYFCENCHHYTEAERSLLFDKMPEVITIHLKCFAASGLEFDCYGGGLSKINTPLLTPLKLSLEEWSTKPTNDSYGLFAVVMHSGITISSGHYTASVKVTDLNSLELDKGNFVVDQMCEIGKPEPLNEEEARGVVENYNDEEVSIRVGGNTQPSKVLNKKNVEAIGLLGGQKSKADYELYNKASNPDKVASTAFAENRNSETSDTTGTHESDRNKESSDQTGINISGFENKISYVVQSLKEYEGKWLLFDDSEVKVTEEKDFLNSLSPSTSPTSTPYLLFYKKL
Outline: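 Deubiquitinase activity followed as kinetic rhodamine fluorescence release from 150 nM Ub-Rho. 1 nM USP1/UAF1 with compound, after 15 min room-temperature preincubation, in HEPES pH 7.8 buffer containing TCEP, EDTA, BSA and Tween-20.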

[19] = molecular target: 3',5'-cyclic-AMP phosphodiesterase 4B (Homo sapiens) (UniProt Q07343); test: qHTS Assay for Inhibitors of PDE-IV (AID 607; active means well fitted activation curve with a large enough effect in the main read-out, with a control signal flat, not every such curve was filed as active; further: % of control where 0% means no effect); conditions: HEK293 ACTOne CNG channel cells, membrane potential fluorescence; series mostly up to 22.9 µM
3',5'-cyclic-AMP phosphodiesterase 4B (Homo sapiens), sequence (Q07343 whole entry, looked up): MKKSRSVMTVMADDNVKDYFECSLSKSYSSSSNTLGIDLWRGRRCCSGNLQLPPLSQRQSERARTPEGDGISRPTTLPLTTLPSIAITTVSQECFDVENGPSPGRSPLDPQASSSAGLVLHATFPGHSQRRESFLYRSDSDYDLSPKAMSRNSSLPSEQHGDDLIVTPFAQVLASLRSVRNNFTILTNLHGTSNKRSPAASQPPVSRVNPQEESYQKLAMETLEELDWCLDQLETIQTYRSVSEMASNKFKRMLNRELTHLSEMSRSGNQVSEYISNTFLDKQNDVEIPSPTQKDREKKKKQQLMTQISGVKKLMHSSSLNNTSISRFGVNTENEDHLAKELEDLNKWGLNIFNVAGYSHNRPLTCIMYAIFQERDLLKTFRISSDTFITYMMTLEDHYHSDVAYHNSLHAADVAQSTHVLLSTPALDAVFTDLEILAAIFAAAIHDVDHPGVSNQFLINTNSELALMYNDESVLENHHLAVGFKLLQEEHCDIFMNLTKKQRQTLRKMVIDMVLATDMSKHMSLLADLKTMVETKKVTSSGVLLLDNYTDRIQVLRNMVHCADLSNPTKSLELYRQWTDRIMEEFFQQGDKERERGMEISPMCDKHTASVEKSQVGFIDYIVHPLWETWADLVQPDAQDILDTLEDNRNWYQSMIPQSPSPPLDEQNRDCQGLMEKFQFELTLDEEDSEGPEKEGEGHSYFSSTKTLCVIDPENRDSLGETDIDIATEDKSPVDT
Outline: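 The readout is membrane depolarisation from a cAMP-sensing CNG channel, detected with a potential dye at ex 535/em 590. Cells were HEK293-derived (endogenous PDE-IV) at 1000 cells/well, titrated up to 22.9 uM final.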

[20] = qHTS Assay for Lipid Storage Modulators (AID 1519; calls by dose curve); conditions: Drosophila S3 cells, BODIPY lipid droplet/cell ratio, laser cytometry, cells loaded with oleic acid; for activity change, negative = inhibition: at 57.5 µM (top of the series)
Outline: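 Cells seeded at 5,000 per well were treated with compounds over a concentration series and loaded with oleic acid (400 uM, as added). Lipid droplet fluorescence (488 nm excitation, 500-530 nm channel) was read by laser-scanning cytometry and normalized to 20 uM Triacsin C.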

[21] = measured here: cell count channel max response
[22] = measured here: lipid channel max response

CC[C@H](C)N(C)C(=O)c1cc2ccccc2c(-c2ccccc2Cl)n1
inactive: activity change, negative = inhibition [1] -18% | Potency [2] | activity change, negative = inhibition ([3]; at 38 µM (top of the series)) -2.88% | activity, negative = inhibition ([4]; at 38 µM (top of the series)) 8.11% | Potency [5] | outcome [6] | Potency [7] | Potency [8] | Potency [9] | outcome [10] | outcome [11] | outcome [12] | Potency [13] | Potency [14] | Potency [15]

C[C@@H](C(=O)O)c1ccc(-c2ccccc2)c(F)c1
inactive: activity change, negative = inhibition ([3]; at 17.2 µM (top of the series)) 3.63% | activity, negative = inhibition ([4]; at 17.2 µM (top of the series)) 1.05% | Potency [16] > 20.6 µM and > 46 µM | Potency [17] > 20.6 µM and > 46 µM | Potency [5] | Potency [18] | Potency [13] | Potency [14] | Potency [15]
active: Potency [2] 10 µM | Potency [8] 0.631 µM

N#CC(=C(/N)Sc1ccccc1N)/C(C#N)=C(\N)Sc1ccccc1N
inactive: Potency [14] | Potency [15]

O=C(Nc1ccccc1)N[C@H]1C[C@H](C(=O)O)Nc2cc(Cl)cc(Cl)c21
-4.62%: max response [20, 21]
0.745%: max response [20, 22]
inactive: Potency [17] > 46 µM | Potency [19] | Potency [7] | activity change, negative = inhibition [20] 6.02% | Potency [13] | Potency [14] | Potency [15]

CC(C)=CCC/C(C)=C/CC/C(C)=C/CO
inactive: Potency [7] | Potency [18] | Potency [13] | Potency [14] | Potency [15]

CCOC(=O)C(CCc1ccccc1)NC1CCc2ccccc2N(CC(=O)O)C1=O (stereo not drawn)
11.8%: max response [20, 21]
inactive: activity change, negative = inhibition [20] 1.93% | Potency [18] | Potency [14] | Potency [15]
17.9%: max response [20, 22]

C[N+](C)(C)CCC(=O)c1cccc2ccccc12
inactive: Potency [16] > 46 µM | Potency [17] > 46 µM | Potency [5] | Potency [19] | outcome [6] | Potency [7] | Potency [9] | outcome [10] | outcome [11] | outcome [12] | Potency [14] | Potency [15]
active: Potency [2] 7.94 µM | activity change, negative = inhibition ([3]; at 38 µM (top of the series)) 13.8% | activity, negative = inhibition ([4]; at 38 µM (top of the series)) -81.5%
